Laboratory results taken from PubChem BioAssay (NCATS).
Several values for one entry are separate records, joined by “and”; a condition that tells them apart may be missing. Equal entries are not always repeated. Records with an inconclusive call do not appear. Activity calls are given as the source filed them. Unless noted, the call rests on the fitted dose curve; in most records, active means well fitted curve in the direction sought with a large enough effect; inconclusive means small, poorly fitted or top-dose-only effect, or another doubt; inactive means no such curve, though single readings can be large; an effect the other way counts as inactive or inconclusive.

What was measured:
[1] = biological target: Guanine nucleotide-binding protein G(i) subunit alpha-1 (Homo sapiens) (UniProt P63096); experiment: qHTS Assay for Inhibitors of RGS12 GoLoco Motif Activity (Green Fluorophore) (AID 879);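 further: negative values mean loss of peptide binding seen as reduced polarization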
Guanine nucleotide-binding protein G(i) subunit alpha-1 (Homo sapiens), sequence (P63096 whole entry, looked up): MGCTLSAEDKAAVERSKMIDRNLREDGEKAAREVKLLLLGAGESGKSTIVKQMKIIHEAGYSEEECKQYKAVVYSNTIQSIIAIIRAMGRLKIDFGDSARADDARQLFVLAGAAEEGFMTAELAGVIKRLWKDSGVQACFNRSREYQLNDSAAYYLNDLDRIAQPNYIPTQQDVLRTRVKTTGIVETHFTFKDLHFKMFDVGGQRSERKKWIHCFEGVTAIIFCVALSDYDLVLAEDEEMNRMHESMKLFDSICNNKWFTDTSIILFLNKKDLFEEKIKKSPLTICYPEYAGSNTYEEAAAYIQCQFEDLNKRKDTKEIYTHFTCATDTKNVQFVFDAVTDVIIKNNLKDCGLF
Summary of the method: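 A drop in FITC polarization marked displacement of the FITC-tagged RGS12 GoLoco peptide (10 nM) from Gαi1 (50 nM). Compounds were incubated 10 min at room temperature in Tris pH 7.5 buffer containing 150 mM NaCl, 0.1 mM GDP and 0.05% NP40; unlabeled peptide titration served as control.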

[2] = biological target: Cytochrome P450 3A4 (Homo sapiens) (UniProt P08684); experiment: qHTS Assay for Activators of Cytochrome P450 3A4 (AID 885); further: nearly all actives have a fitted effect of over 65% in size
Cytochrome P450 3A4 (Homo sapiens), sequence (P08684 whole entry, looked up): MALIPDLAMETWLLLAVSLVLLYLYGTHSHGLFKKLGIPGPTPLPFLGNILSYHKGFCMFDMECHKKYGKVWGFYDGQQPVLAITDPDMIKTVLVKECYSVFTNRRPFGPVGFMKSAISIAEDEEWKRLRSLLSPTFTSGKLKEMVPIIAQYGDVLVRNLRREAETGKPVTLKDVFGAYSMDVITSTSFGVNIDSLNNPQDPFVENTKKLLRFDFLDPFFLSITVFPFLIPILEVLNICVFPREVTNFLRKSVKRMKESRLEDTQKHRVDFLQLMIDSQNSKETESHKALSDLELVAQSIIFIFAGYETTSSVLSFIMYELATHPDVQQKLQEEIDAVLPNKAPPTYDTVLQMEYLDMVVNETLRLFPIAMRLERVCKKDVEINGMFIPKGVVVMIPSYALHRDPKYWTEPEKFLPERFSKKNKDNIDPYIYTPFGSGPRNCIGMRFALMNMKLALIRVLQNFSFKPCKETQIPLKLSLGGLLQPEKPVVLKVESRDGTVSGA
Summary of the method: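 Luminescent readout of luciferin formed from 25 uM Luciferin-PPXE (KM level) by 20 nM CYP3A4 in 200 mM KPO4, with 60 min NADPH-driven reaction at room temperature after 10 min compound exposure. Ketoconazole (57 uM) defined 100% inhibition.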

[3] = biological target: Cytochrome P450 2D6 (Homo sapiens) (UniProt P10635); experiment: qHTS Assay for Inhibitors and Substrates of Cytochrome P450 2D6 (AID 891); further: potency means the concentration at half of the fitted maximal effect; nearly all actives have a fitted effect of over 60% in size
Cytochrome P450 2D6 (Homo sapiens), sequence (P10635 whole entry, looked up): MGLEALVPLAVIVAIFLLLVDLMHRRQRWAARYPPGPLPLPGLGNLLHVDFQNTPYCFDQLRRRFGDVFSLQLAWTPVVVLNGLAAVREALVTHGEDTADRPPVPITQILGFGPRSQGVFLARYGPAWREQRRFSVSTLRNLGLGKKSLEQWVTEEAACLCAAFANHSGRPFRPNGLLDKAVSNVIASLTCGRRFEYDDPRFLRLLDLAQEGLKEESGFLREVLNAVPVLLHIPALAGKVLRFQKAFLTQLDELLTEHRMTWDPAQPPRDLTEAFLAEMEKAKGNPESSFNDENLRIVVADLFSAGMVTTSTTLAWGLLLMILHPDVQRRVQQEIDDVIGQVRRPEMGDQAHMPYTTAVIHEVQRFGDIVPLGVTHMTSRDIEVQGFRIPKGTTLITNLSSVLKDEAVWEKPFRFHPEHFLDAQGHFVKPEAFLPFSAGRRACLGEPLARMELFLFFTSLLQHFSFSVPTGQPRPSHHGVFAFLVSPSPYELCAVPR
Summary of the method: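 Luminescent read-out of luciferin formed by 5 nM human CYP2D6 demethylating 30 uM Luciferin-ME EGE (Km level) over 60 min at room temperature after NADPH regeneration addition. Data normalized to full inhibition by 1.43 uM quinidine.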

[4] = qHTS Assay for Identification of Small Molecule Antagonists for NFkB Signaling Pathway (AID 895; active means well fitted inhibition curve with a large enough effect in the signal ratio, with a control signal flat, not every such curve was filed as active; the % refers to the signal ratio)
Summary of the method: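 ME-180 NFkB-bla cells (beta-lactamase under NFkB response element), plated overnight, treated with compound then 10 pM TNF alpha (about EC50) for 5 hrs at 37 C. LiveBLAzer FRET read at 460/530 nm emission, 405 nm excitation.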

[5] = biological target: Cytochrome P450 2C19 (Homo sapiens) (UniProt P33261); experiment: qHTS Assay for Inhibitors and Substrates of Cytochrome P450 2C19 (AID 899); further: potency means the concentration at half of the fitted maximal effect; nearly all actives have a fitted effect of over 60% in size
Cytochrome P450 2C19 (Homo sapiens), sequence (P33261 whole entry, looked up): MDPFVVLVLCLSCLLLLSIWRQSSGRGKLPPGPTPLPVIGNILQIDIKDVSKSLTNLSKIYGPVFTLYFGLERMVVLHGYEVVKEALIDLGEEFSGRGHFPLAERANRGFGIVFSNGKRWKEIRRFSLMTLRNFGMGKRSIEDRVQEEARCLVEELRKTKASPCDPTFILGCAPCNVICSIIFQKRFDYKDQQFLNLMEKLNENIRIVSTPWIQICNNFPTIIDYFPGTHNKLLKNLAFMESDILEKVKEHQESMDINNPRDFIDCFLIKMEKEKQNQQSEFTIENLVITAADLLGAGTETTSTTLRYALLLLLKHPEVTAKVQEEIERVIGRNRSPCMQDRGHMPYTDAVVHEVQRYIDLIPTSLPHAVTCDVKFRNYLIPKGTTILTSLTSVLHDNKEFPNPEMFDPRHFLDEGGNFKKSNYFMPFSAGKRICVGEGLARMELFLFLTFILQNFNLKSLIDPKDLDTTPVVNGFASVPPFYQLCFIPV
Summary of the method: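 Luminescent read-out of luciferin formed from Luciferin-H EGE (10uM, equal to KM). Enzyme 5nM in 50mM KPO4; compound added, 10 min at 37C, then NADPH regenerating system for 60 min at 37C. Full inhibition defined by 57uM ketoconazole.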

[6] = qHTS Assay for Identification of Small Molecule Agonists for Thrombopoietin (TPO) Signaling Pathway (AID 917)
Summary of the method: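 Stimulation at the TPO EC50 (26 pM final) was used to detect activators. Ba/F3 mouse cells bearing human TPO receptor and a luciferase reporter under the Glycoprotein IIb promoter were exposed to compounds for 24 hrs at 37 C.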

[7] = Confirmation and Secondary Assay for Modulators of Hemoglobin Beta Chain Splicing at IVS2 705 locus (AID 930);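 further: HeLa cells stably expressing the EGFP-705 splicing reporter; GFP fluorescence per well restored by corrected splicing of the IVS2-705 intron in EGFP; series mostly up to about 46 µM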
Summary of the method: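 Fluorescence gain (488 nm laser, 500-520 nm PMT) reflects restored correct splicing of a mutant IVS2-705 intron inside EGFP in stably transfected HeLa cells after 2-day compound treatment.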

[8] = biological target: Muscarinic acetylcholine receptor M1 (Rattus norvegicus) (UniProt P08482); experiment: qHTS Assay for Antagonists of Acetylcholine Muscarinic M1 Receptor: Kinetic Measurement of Intracellular Calcium Response (AID 943);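 further: Fluo-4 calcium signal as peak divided by basal fluorescence over 4 min; series mostly up to about 35 µM; nearly all actives have a fitted effect of over 75% in size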
Muscarinic acetylcholine receptor M1 (Rattus norvegicus), sequence (P08482 whole entry, looked up): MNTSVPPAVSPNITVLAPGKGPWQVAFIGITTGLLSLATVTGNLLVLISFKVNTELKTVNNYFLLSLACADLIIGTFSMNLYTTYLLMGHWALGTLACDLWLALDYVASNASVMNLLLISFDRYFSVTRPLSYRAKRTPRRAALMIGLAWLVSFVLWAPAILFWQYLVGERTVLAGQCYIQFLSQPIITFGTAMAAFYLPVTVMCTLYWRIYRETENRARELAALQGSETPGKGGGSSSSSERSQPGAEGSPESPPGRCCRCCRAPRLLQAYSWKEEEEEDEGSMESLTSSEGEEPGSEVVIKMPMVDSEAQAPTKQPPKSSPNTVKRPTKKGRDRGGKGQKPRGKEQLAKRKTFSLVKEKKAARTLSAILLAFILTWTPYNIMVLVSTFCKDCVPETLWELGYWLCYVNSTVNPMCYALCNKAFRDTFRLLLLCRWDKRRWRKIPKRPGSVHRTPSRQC
Summary of the method: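 Quantitative HTS in CHO-M1 (rat receptor) cells: 10 min compound exposure ahead of 100 nM carbachol, Fluo-4 fluorescence followed 4 min, value expressed as peak-to-basal ratio.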

[9] = biological target: Pyruvate kinase (Leishmania mexicana) (UniProt Q27686); experiment: qHTS Validation Assay for Inhibitors of Leishmania Mexicana Pyruvate Kinase (AID 945)
Pyruvate kinase (Leishmania mexicana), sequence (Q27686 2-499 E452W): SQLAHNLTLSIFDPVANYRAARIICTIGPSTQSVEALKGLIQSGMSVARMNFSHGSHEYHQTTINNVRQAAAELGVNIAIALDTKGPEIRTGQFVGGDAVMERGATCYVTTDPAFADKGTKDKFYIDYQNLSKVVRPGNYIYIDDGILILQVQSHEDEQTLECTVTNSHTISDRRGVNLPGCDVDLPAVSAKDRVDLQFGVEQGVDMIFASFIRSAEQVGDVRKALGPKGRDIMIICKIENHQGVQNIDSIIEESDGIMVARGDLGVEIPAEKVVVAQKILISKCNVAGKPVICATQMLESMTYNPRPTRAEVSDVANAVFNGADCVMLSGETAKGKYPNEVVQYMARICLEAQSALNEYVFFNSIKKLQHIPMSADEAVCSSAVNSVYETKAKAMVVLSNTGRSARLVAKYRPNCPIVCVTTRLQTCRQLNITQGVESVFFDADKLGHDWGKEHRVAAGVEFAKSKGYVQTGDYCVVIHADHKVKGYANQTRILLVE
Summary of the method: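 Compounds are tested as eight-point concentration series. Reactions contain 0.2 nM LmPYK E451W, 0.5 mM PEP, 0.1 mM ADP, 7 mM MgCl2 and 50 mM KCl at pH 7.2, run 1 h at room temperature, then read by PKLight luminescence.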

[10] = biological target: Pyruvate kinase PKM (Homo sapiens) (UniProt P14618); experiment: qHTS Assay for Activators of Human Muscle Pyruvate Kinase (AID 954; active means well fitted curve in the direction sought with a large enough effect, not every such curve was filed as active)
Pyruvate kinase PKM (Homo sapiens), sequence (P14618 whole entry, looked up): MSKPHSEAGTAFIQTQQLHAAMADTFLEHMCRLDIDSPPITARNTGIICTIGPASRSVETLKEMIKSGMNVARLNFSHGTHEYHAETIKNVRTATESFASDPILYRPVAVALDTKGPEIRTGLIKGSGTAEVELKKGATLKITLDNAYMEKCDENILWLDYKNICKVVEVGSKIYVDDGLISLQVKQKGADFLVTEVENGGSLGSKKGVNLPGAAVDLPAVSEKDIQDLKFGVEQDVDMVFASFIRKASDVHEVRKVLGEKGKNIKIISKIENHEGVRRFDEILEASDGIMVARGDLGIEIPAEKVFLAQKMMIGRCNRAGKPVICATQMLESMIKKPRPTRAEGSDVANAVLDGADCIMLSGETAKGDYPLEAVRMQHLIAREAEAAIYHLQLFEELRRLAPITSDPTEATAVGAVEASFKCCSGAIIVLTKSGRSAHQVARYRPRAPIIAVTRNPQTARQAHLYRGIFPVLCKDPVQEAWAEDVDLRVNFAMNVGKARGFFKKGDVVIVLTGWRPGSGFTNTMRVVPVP
Summary of the method: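 ATP production by PKM2 detected via luciferase luminescence after 1 h room-temperature reaction (0.1 nM enzyme, PEP at Km 0.5 mM, ADP 0.1 mM, pH 7.2 imidazole buffer). Inhibition scaled to no-enzyme control; activation referenced to 0.3 nM enzyme wells.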

[11] = Cellular Toxicity (caspase-3) Renal Proximal Tubule (AID 667);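 further: cells exposed to compound for 16 hours at 37 °C before detection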
Summary of the method: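 Freshly isolated primary rat kidney proximal tubule cells, 1000/well, treated 16 hr at 37 °C, then Caspase-Glo 3/7 luminescence after 1 hr. Normalized to DMSO and 10 uM staurosporine; AC50 from Hill fit.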

[12] = Cell Viability - LYMP2-001 (AID 921); further: series mostly up to about 92 µM; nearly all actives have a fitted effect of over 70% in size
Summary of the method: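 Human lymphoblastoid LYMP2-001 cells, 2500 per well, in complete medium, treated 24 h at 37 C. Viability from cellular ATP by CellTiter-Glo luminescence; AC50 from Hill-equation fits of qHTS concentration-response.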

[13] = MultiTox-Fluor Cytotoxicity Assay - LYMP1-001 - Dead Cells (AID 946)
Summary of the method: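 Cytotoxicity as increased dead-cell protease fluorescence (bis-AAF-R110, 485/520 nm), read 60 min after MultiTox-Fluor reagent. Human lymphoblastoid line exposed 16 h; Hill-fitted AC50, with DMSO as 0% and 15 uM tetraoctylammonium bromide as 100%.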

[14] = MultiTox-Fluor Cytotoxicity Assay - LYMP1-001 - Live Cells (AID 947)
[15] = Cell Viability - LYMP1-002 - Assay at 16 hr (AID 948)
Summary of the method: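 LYMP1-002 human lymphoblastoid cells, 2500/well, were treated with compounds for 16 hr at 37 C in complete medium. Viability was read as intracellular ATP by CellTiter-Glo luminescence, and AC50 was derived from a Hill fit to concentration-response data.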

[16] = MultiTox-Fluor Cytotoxicity Assay - LYMP1-002 - Live Cells (AID 955);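 further: cells exposed to compound for 16 hours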
Summary of the method: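 In this qHTS viability format, lymphoblastoid cells (LYMP1-002, human) received compound for 16 hr at 37 C. Fluorogenic GF-AFC cleavage by viable cells was detected at 405/510 nm after 1 h at room temperature.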

[17] = biological target: Cytochrome P450 3A4 (Homo sapiens) (UniProt P08684); experiment: qHTS Assay for Inhibitors and Substrates of Cytochrome P450 3A4 (AID 884); further: series mostly up to about 57 µM; nearly all actives have a fitted effect of over 50% in size
Summary of the method: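 Luminescent readout of luciferin produced by CYP3A4 (20 nM) dealkylation of Luciferin-PPXE, 25 uM (its KM). NADPH-driven reaction ran 60 min at RT after 10 min compound preincubation; data scaled to 57 uM ketoconazole as 100% inhibition.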

[18] = biological target: Muscarinic acetylcholine receptor M1 (Rattus norvegicus) (UniProt P08482); experiment: qHTS Assay for Antagonists of Acetylcholine Muscarinic M1 Receptor: Measurement of IP-One Response (AID 944); further: nearly all actives have a fitted effect of over 75% in size
Summary of the method: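 Antagonism was measured as loss of carbachol-driven (EC80) IP1 accumulation in CHO cells carrying rat M1, using a homogeneous IP-One TR-FRET kit read at 620 and 665 nm.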

[19] = biological target: Cytochrome P450 2C9 (Homo sapiens) (UniProt P11712); experiment: qHTS Assay for Inhibitors and Substrates of Cytochrome P450 2C9 (AID 883); further: nearly all actives have a fitted effect of over 60% in size
Cytochrome P450 2C9 (Homo sapiens), sequence (P11712 whole entry, looked up): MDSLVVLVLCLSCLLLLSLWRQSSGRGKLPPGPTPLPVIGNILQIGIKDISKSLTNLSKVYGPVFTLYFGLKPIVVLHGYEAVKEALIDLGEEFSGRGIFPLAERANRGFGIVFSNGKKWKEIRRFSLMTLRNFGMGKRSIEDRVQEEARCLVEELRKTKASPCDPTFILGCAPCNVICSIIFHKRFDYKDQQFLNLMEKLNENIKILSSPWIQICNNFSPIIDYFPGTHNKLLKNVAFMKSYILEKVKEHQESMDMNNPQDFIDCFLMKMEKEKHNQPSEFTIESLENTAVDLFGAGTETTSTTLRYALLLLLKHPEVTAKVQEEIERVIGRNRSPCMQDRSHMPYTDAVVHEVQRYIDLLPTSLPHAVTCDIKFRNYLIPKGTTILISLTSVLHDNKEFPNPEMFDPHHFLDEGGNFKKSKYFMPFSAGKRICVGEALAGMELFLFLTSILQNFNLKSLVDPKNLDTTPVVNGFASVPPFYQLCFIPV
Summary of the method: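 10nM CYP2C9 + 100uM Luciferin-H (=KM), 25mM KPO4; cpd 10 min 37C; NADPH regen, 60 min 37C; stop/detect with P450 Glo-Buffer 20 min; luminescence. Norm. to 57uM sulphaphenazole as full inhibition.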

Measured: Potency

O=C(CCCN1CCC2(CC1)C(=O)NCN2c1ccccc1)c1ccc(F)cc1
inactive: [1] | [2] | [4] | [6] | [7] | [8] | [9] | [10]
active: [3] 2.51 µM and 1.58 µM | [5] 6.31 µM

CN1C[C@H](C(=O)N[C@]2(C)O[C@@]3(O)[C@@H]4CCCN4C(=O)[C@H](Cc4ccccc4)N3C2=O)C=C2c3cccc4[nH]cc(c34)C[C@H]21
inactive: [11] | [12] | [13] | [14] | [15] | [16]

CCOC(=O)CC(SP(=S)(OC)OC)C(=O)OCC (centres undefined)
inactive: [11] | [2] | [12] | [13] | [14] | [15] | [16]

COc1cc(OC)c(OC)cc1C=O
inactive: [11] | [17] | [12] | [7] | [13] | [15] | [16]

CCCCC/C=C\C/C=C\C/C=C\C/C=C\CCCC(=O)NCC(=O)O
inactive: [1] | [6] | [8] | [18] | [9] | [10]

COC(=O)C(c1ccccc1)C1CCCCN1 (centres undefined)
inactive: [11] | [17] | [12] | [13] | [14] | [15] | [16]

C[C@]1(O)CC[C@H]2[C@@H]3CCC4=CC(=O)CC[C@]4(C)[C@@]3(F)[C@@H](O)C[C@@]21C
inactive: [11] | [17] | [12] | [13] | [14] | [15] | [16]

CC(C)c1cccc(C(C)C)c1O
inactive: [11] | [1] | [4] | [6] | [12] | [7] | [18] | [9] | [13] | [14] | [15] | [10] | [16]

CCCC(C)(COC(N)=O)COC(N)=O
inactive: [11] | [17] | [12] | [13] | [14] | [15] | [16]

CCC(C)(C)c1ccc(O)cc1
inactive: [11] | [17] | [12] | [13] | [14] | [15] | [16]

COP(=S)(OC)Oc1ccc(SC)c(C)c1
inactive: [11] | [12] | [7] | [13] | [14] | [15] | [16]

O=c1[nH]oc2c1CCNC2
inactive: [1] | [19] | [17] | [4] | [6] | [7] | [8] | [18] | [9] | [10]

CC(C)NC(C)C
inactive: [11] | [17] | [12] | [13] | [14] | [15] | [16]

Clc1ccc(C(c2ccc(Cl)cc2)C(Cl)(Cl)Cl)cc1
inactive: [11] | [17] | [12] | [7] | [13] | [14] | [15] | [16]
